Measured values reported in PubChem BioAssay (NCATS).
Results filed as inconclusive are left out. Activity calls are given as the source filed them. Unless noted, calls come from the whole dose curve; as a rule, active = well fitted curve in the direction sought with a large enough effect; inconclusive = small, poorly fitted or top-dose-only effect, or another doubt; inactive = no such curve, though single readings can be large; an effect the other way counts as inactive or inconclusive.

Assays:
[1] = molecular target: Protein phosphatase 1D (Homo sapiens) (UniProt O15297); experiment: RapidFire Mass Spectrometry qHTS Assay for Modulators of WT P53-Induced Phosphatase 1 (WIP1) (AID 1347424);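 note: amount of dephosphorylated VEPPL-S-QETFS peptide product formed by WIP1; series mostly up to about 63 µM; plate controls were DMSO wells for no effect and GSK830371 inhibitor control at 10 µM for full effect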
Protein phosphatase 1D (Homo sapiens), sequence (O15297 whole entry, looked up): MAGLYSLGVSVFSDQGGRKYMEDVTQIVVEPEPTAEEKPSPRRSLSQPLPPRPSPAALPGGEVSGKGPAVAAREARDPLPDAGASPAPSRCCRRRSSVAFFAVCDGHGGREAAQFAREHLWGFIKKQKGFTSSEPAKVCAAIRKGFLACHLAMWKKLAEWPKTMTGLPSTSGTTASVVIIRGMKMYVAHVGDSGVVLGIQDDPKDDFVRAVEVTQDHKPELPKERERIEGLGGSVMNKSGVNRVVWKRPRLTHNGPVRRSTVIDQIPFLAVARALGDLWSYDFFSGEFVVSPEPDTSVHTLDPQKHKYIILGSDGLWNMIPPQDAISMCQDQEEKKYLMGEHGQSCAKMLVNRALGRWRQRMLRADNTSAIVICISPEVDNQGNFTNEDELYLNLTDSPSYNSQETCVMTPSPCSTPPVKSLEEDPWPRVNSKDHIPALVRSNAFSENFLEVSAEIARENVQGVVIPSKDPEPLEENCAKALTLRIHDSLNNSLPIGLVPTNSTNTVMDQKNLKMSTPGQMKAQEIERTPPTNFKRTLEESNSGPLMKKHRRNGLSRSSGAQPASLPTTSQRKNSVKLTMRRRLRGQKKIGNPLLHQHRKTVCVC
Outline: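 WIP1 (10 nM final) was preincubated 1 h at room temperature with compounds in Tris-HCl pH 7.5, 30 mM MgCl2, TCEP, EGTA, BSA; 2 uM VEPPL-pS-QETFS phosphopeptide was added for 5 min, quenched with formic acid, and dephosphorylated product quantified by RapidFire MS.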

[2] = molecular target: Calcium and integrin-binding protein 1 (Homo sapiens) (UniProt Q99828); experiment: Primary qHTS for Identification of Calcium Integrin Binding Protein 1 (CIB1) Competitor (AID 1508620);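 note: GST tagged CIB1 binding a fluorescein labelled alphaIIb integrin peptide tracer; top concentration of the series differs between compounds; % is set by controls: 0 for no effect and ±100 for the full control effect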
Calcium and integrin-binding protein 1 (Homo sapiens), sequence (Q99828 whole entry, looked up): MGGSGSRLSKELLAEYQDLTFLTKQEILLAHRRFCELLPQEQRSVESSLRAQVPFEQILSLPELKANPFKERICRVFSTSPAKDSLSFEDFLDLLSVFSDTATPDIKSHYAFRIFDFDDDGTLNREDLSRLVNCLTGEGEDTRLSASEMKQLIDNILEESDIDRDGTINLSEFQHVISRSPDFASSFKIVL
Outline: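 Fluorescence polarization competition: CIB1-GST (1 uM final) preincubated with compound 15 min at room temperature, then FITC-labeled alphaIIb peptide (100 nM final) added for another 15 min. Polarization read at Ex 480/Em 540.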

[3] = Primary qHTS for small molecule stabilizers of the endoplasmic reticulum resident proteome: Secreted ER Calcium Modulated Protein (SERCaMP) assay (AID 1508630); note: % is set by controls: 0 for no effect and ±100 for the full control effect
Outline: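 GLuc-SERCaMP-expressing SH-SY5Y cells, pretreated 16 h with compound, are challenged with thapsigargin to empty ER calcium stores; after 4 h, coelenterazine is added directly to the medium and luminescence is imaged.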

[4] = A High-Content qHTS Against Drug Library for the Identification of Small Molecules that Inhibit DYT1 Early Onset Primary Dystonia-Associated Cell Pathology (AID 1645839; calls by dose curve; note: series mostly up to about 46 µM)
Outline: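 Readout: %pathology, the punctate EGFP-TorsinA distribution from imaging, as the primary channel and cell count as the toxicity counterscreen. HEK293 Flp-In cells expressing delE TorsinA were induced with tetracycline and treated with compound for 48 h.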

[5] = molecular target: Protein phosphatase 1D (Homo sapiens) (UniProt O15297); experiment: Rhodamine-PBP qHTS Assay for Modulators of WT P53-Induced Phosphatase 1 (WIP1) (AID 1347425); note: % of control where 0% means no effect
Outline: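 5 nM WIP1 + 10 uM Rh-PBP, 50 mM Tris pH 7.5, 30 mM MgCl2, 1 mM TCEP, 0.1 mM EGTA, BSA; cpds pinned, 1 hr RT; + 10 uM phosphopeptide; fluorescence 1-min reads x 11 min; delta = f1 - f0.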

[6] = Primary qHTS for inhibitors of La Crosse Virus (LACV) - induced cell death in SH-SY5Y cells (AID 1508616);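 note: top concentration of the series differs between compounds; 0% = infected DMSO wells and 100% = uninfected DMSO wells; higher means more rescue of cells from virus-induced death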
Outline: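 Protection against LACV-induced cell death is scored in SH-SY5Y cells exposed to compounds and virus (0.01 MOI) for 6 days. Data normalized to virus-infected DMSO wells and virus-free DMSO wells.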

CCn1cc(C(=O)O)c(=O)c2cnc(N3CCNCC3)nc21
inactive: outcome [1] | outcome [2] | Potency [3] | Potency [4]

CC12CCC(CC1)C(C)(C)O2
inactive: outcome [1] | outcome [5] | outcome [6] | outcome [2] | Potency [4]

CC(O)COc1ccccc1 (centres undefined)
inactive: outcome [1] | outcome [5] | outcome [6] | outcome [2] | Potency [3] | Potency [4]

CN1[C@@H]2CC[C@H]1CC(OC(=O)C(O)c1ccccc1)C2 (some centres undefined)
inactive: outcome [1] | outcome [5] | outcome [6] | outcome [2] | Potency [4]

Cc1ccc(C(C)C)cc2c(C)ccc1-2
inactive: outcome [1] | outcome [5] | outcome [6] | outcome [2] | Potency [3]

CC/C=C(\C(=O)N[C@@H]1C(=O)N2C(C(=O)OCOC(=O)C(C)(C)C)=C(COC(N)=O)CS[C@H]12)c1csc(N)n1
inactive: outcome [1] | outcome [5] | outcome [6] | outcome [2] | Potency [4]

O=c1cc[nH]c(=O)[nH]1
inactive: outcome [1] | outcome [5] | outcome [6] | outcome [2] | Potency [3] | Potency [4]

CCCCCCCCCCCCCCCCCCOCC(O)CO (centres undefined)
inactive: outcome [1] | outcome [5] | outcome [6] | outcome [2] | Potency [3] | Potency [4]

COc1ccc2cc1Oc1ccc(cc1)C[C@H]1c3c(cc4c(c3Oc3cc5c(cc3OC)CCN(C)[C@@H]5C2)OCO4)CCN1C
inactive: outcome [1] | outcome [5] | outcome [2] | Potency [3]

Cc1ccc2nc(N)[nH]c(=O)c2c1Sc1ccncc1
inactive: outcome [1] | outcome [5] | outcome [6] | outcome [2] | Potency [3] | Potency [4]

CCCCN(CCCC)CCCOC(=O)c1ccc(N)cc1
inactive: outcome [1] | outcome [5] | outcome [6] | outcome [2] | Potency [4]

CC(=O)O[C@@]12CO[C@@H]1C[C@H](O)[C@@]1(C)C(=O)[C@H](O)C3=C(C)[C@@H](OC(=O)[C@H](O)[C@@H](NC(=O)OC(C)(C)C)c4ccccc4)C[C@@](O)([C@@H](OC(=O)c4ccccc4)[C@H]21)C3(C)C
inactive: outcome [1] | outcome [5] | outcome [6] | outcome [2] | Potency [3] | Potency [4]

O=C(CCCN1CCN(c2ccccn2)CC1)c1ccc(F)cc1
inactive: outcome [1] | outcome [6] | outcome [2] | Potency [3] | Potency [4]

C[C@@H]1CC[C@@]2(OC1)O[C@H]1C[C@H]3[C@@H]4CC[C@H]5C[C@@H](O)CC[C@]5(C)[C@H]4CC(=O)[C@]3(C)[C@H]1[C@@H]2C
inactive: activity change, negative = inhibition [1] 12.5% [at 6.17 µM] | activity change, negative = inhibition [5] 1.62% [at 4.81 µM] | activity change, negative = inhibition [2] -1.41% [at 12.4 µM] | activity change, negative = inhibition [3] -13.5% [at 3.88 µM] | % pathology change, negative = correction [4] -10% [at 4.63 µM]

COc1cc2[nH]c(=O)[nH]c(=O)c2cc1OC
inactive: outcome [1] | outcome [6] | outcome [2] | Potency [3] | Potency [4]

Oc1cn2c(n1)Nc1ccc(Cl)c(Cl)c1C2
inactive: outcome [1] | outcome [5] | outcome [6] | outcome [2] | Potency [4]

C[C@@H]1CN(c2c(F)c(F)c3c(=O)c(C(=O)O)cn(C4CC4)c3c2F)C[C@H](C)N1
inactive: outcome [1] | outcome [5] | outcome [6] | outcome [2] | Potency [3] | Potency [4]

CC1(C)[C@@H]2CC[C@@]1(C)C(=O)C2
inactive: outcome [1] | outcome [5] | outcome [6] | outcome [2] | Potency [3]

O=C1NS(=O)(=O)c2ccccc21
inactive: outcome [1] | outcome [6] | outcome [2] | Potency [3] | Potency [4]

O=C(O)COc1nn(Cc2ccccc2)c2ccccc12
inactive: outcome [1] | outcome [5] | outcome [2] | Potency [4]

CCN(CC)CCNC(C(=O)OCCC(C)C)c1ccccc1 (centres undefined)
inactive: outcome [1] | outcome [5] | outcome [6] | outcome [2] | Potency [3] | Potency [4]
